High-throughput results: PubChem BioAssay, SRMLSC
MK inhibit – inhibitors of Streptococcus pneumoniae mevalonate kinase; inhibition, % at 10 µM; AID 555; purified MK, PK/LDH-coupled NADH absorbance 340 nm; 0.48% of 65,000 active;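 active = ranked among the strongest by inhibition in the single 10 µM screen, a fixed top-ranked set picked for dose follow-up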
Spn PMK inh – blocks S. pneumoniae phosphomevalonate kinase; inhibition, % at 10 µM; purified PMK, PK/LDH-coupled NADH absorbance 340 nm; 0.49% of 65,000 active; AID 539;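 active = top-ranked compounds by inhibition in the single 10 µM screen, taking a fixed number of the strongest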;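 also: 0% = full reaction with DMSO carrier and 100% = background rate without enzyme reaction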
DPM-DC inhibit – S. pneumoniae DPM-DC inhibition; purified DPM-DC, PK/LDH coupled NADH fluorescence; calls only at 10 µM; 0.49% of 65,000 active; AID 556;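 active = the 320 compounds with the highest percent inhibition in the single-dose primary screen, excluding strongly autofluorescent ones, cut at about 32% in these data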;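 also: kinetic rate of NADH fluorescence loss reporting ADP formed by the decarboxylase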
NADH coupling – inhibition of NAD/NADH coupling enzymes, library profiling. coupled PK/LDH NADH assays, four targets. IC50, µM (series often up to 10 µM), inactives show at the top dose inhibition. 0.02% of 65,000 active. AID 774;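 active = single-dose screening hits from any of four coupled enzyme assays that gave an IC50 when retested across doses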;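 also: the DPM-DC format reads NADH fluorescence rather than 340 nm absorbance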
Autofluor 339 – intrinsic fluorescence of library compounds, ex339/em460 – biochemical, MLSMR library, data from DPM-DC assay, artefact control, profiling panel | compound autofluorescence, ex339/em460 nm, NADH buffer; stronger effect = higher value; 1 = no-compound wells, NADH background | fluorescence fold increase at 10 µM | 5.5% of 65,000 active | AID 709;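 active = at 10 µM, mean starting fluorescence two-fold or more over control wells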;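 also: signal is the first read of a kinetic run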
* hit, by the source's call; i = inactive; . = not tested or not shown; + = active, no number. Shown are actives, neighbours in structure and some others; about 6.6% of the full set was active somewhere.

SMILES	MK inhibit	Spn PMK inh	DPM-DC inhibit	NADH coupling	Autofluor 339
CCCCN(C)CCNC(=O)c1c[nH]c2ccc(S(=O)(=O)N(CC)CC)cc2c1=O	0	19	i	13%	3.2*
CCc1c(C)nc(N)n2c(SCC(=O)N3CCN(c4ccccc4OC)CC3)nnc12	4	10	i	5%	1.1
CCOC(=O)c1c(NC(=O)c2nc3n(n2)C(C(F)F)CC(C)N3)sc2c1CCCC2 (stereo unspecified)	6	17	.	12%	5.1*
O=C(C1Cc2ccccc2CN1S(=O)(=O)c1cccs1)N1CCCCCC1 (stereo unspecified)	20	11	i	10%	1.1
COc1cc(NC(=O)c2ccco2)c(OC)cc1NC(=O)CCC(=O)Nc1cc(C)cc(C)c1	0	5	i	4%	1.1
CC1(C)CC2CC(C)(CN2C(=O)C23CCC(C)(C(=O)O2)C3(C)C)C1 (stereo unspecified)	6	11	i	6%	1.1
CCCCCCSC1=C(C#N)C(c2ccc(O)cc2)CC(=O)N1 (stereo unspecified)	3	0	i	1%	1.1
O=C(NC1CCCC1)c1ccc2nc[nH]c2c1	11	11	i	4%	1.1
O=S1(=O)c2cccc3cccc(c23)N1Cc1nnc(-c2ccccc2Br)o1	8	6	i	5%	1.7
CCCCCn1c(=NC(C)=O)c(C#N)cc2c(=O)n3ccccc3nc21	3	11	.	7%	3.6*
Cc1cc(NC(=O)CN2C(=O)C3CC=CCC3C2=O)no1 (stereo unspecified)	1	9	i	3%	1
Cc1cccn2c(=O)c3cc(C(=O)NC(C)C)c(=N)n(Cc4ccncc4)c3nc12	9	4	.	7%	3.7*
O=C(Cn1nnc(-c2ccncc2)n1)NCCc1ccccc1	0	9	i	3%	0.98
CCCOc1ccc(-c2nnc(-c3ccco3)o2)cc1	15	5	i	7%	2.2*
CCOC(=O)c1sc2nc(CC(=O)OC)nc(NCc3ccco3)c2c1C	0	16	i	10%	1.5
COc1ccccc1-c1c(C)oc2c(CN3CCN(CCO)CC3)c(O)ccc2c1=O	2	0	.	1%	3.9*
Cc1ccccc1N(CC(=O)NCC1CCCO1)C(=O)C1(C)CC(=O)N=C2C=CC=CN21 (stereo unspecified)	17	12	.	6%	3.3*
CCOCCCn1c(=N)c(C(=O)NCc2ccc3c(c2)OCO3)cc2c(=O)n3ccccc3nc21	1	10	i	4%	1.5
COc1cc(NC(=O)CN2c3cccc4cccc(c34)S2(=O)=O)cc(OC)c1OC	13	4	i	14%	2.6*
COc1cc2nc3c4ccccc4n(CC#N)c3nc2cc1OC	8	7	.	8%	3.8*
CCOC(=O)c1cnc(-n2nc(C)cc2C)nc1N(CC)CC	4	2	i	2%	1.1
O=C(CN1CCCC1)Nc1ccc(-c2nc3cc(NC(=O)CN4CCCC4)ccc3o2)cc1	14	9	.	12%	3.7*
O=C(NCc1ccc2c(c1)OCO2)c1c[nH]c2ccc(S(=O)(=O)N3CCOCC3)cc2c1=O	2	17	i	10%	2*
O=C1CCCc2c1nc(-c1ccco1)n2O	3	6	.	5%	3.9*
Cc1cc(C)n(CCCNCC(O)c2ccccc2)n1 (stereo unspecified)	53*	0	i	18%	1.1
SMILES	MK inhibit	Spn PMK inh	DPM-DC inhibit	NADH coupling	Autofluor 339
Oc1ccccc1-c1nc(NCC2CCCO2)c2ccccc2n1 (stereo unspecified)	7	6	i	4%	1.1
Cc1nc2[nH]c(=O)c3c(n2n1)NC1=C(C(=O)CC(C)(C)C1)C3c1ccc(F)cc1 (stereo unspecified)	1	8	.	5%	3.8*
Cc1ccc(CNC(=O)CSc2ncccn2)cc1	12	9	i	9%	1.1
COc1ccc(S(=O)(=O)Nc2ccc(S(=O)(=O)N3CCCCC3)cc2)cc1	3	0	i	1%	1.2
O=C(NCc1cn2ccccc2n1)c1ccccc1	52*	12	i	21%	1
Cc1csc2ncc(C(=O)Nc3cccc(C(F)(F)F)c3)c(=O)n12	3	5	i	10%	1.4
O=C(Nc1cc(C(F)(F)F)ccc1N1CCCC1)c1cccnc1	0	11	i	8%	0.9
CCCOc1ccc2c(C)c(CC(=O)OC)c(=O)oc2c1	9	6	.	8%	3.7*
Cc1ccc(S(=O)(=O)c2c(N)n(/N=C/c3ccco3)c3nc4ccccc4nc23)cc1	0	2	i	2%	3.2*
CCCCCCNS(=O)(=O)c1nc2nc(C)cc(C)n2n1	4	0	i	1%	1
COc1ccc2[nH]c(=O)c(CN(C(=O)C3CCCO3)c3ccc(C)cc3)cc2c1 (stereo unspecified)	11	15	i	17%	2.9*
Cn1c(=O)[nH]c2cc(Cl)cnc21	0	10	i	5%	1.1
Cc1cc(NC(=O)c2cc3nc(C4CC4)cc(C(F)(F)F)n3n2)no1	2	2	i	1%	1.3
Cc1ccc(CSC2=Nc3ccccc3C3=NC(CC(=O)NCc4ccco4)C(=O)N23)cc1 (stereo unspecified)	9	14	i	8%	1.8
Cc1cc(NCCCCO)n2c(nc3ccccc32)c1C#N	6	13	.	10%	3.6*
CCc1cc(=O)oc2c(C)c(O)c(CN(C)C)cc12	11	0	.	6%	3.9*
S=C(NCC1CCCO1)n1nnc2ccccc21 (stereo unspecified)	6	2	i	2%	1.1
Cc1nc2c3c(-c4ccccc4)nc(N4CCOCC4)nc3nn2c(C)c1CCC(=O)O	0	11	i	13%	3.7*
CCOC(=O)c1oc2cc(OCC(N)=O)ccc2c(=O)c1-c1ccc(OC)c(OC)c1	7	8	i	3%	1
O=C(c1cccs1)N1CCN(C/C=C/c2ccccc2)CC1	1	11	i	4%	1.1
CCOC(=O)C1CCN(C(=O)CSC2=NCCS2)CC1	9	8	i	6%	1.1
CS(=O)(=O)N(CC(=O)NC1CCCCC1)c1cccc(Cl)c1	0	2	i	1%	1.1
CCC(C)(C)n1nnnc1CN(Cc1ccc(Cl)cc1)Cc1ccco1	0	9	i	3%	1.1
Cc1ccccc1-n1c(SCc2cc(=O)n3ccccc3n2)nc2[nH]ncc2c1=O	3	9	i	4%	2.2*
CN(C)c1oc(-c2ccc(OCc3ccc(Cl)cc3)cc2)nc1C#N	5	1	i	6%	3.3*
Cc1nc2ccccc2c(=O)n1N	3	6	i	3%	1
N#Cc1c(N)nc(-c2ccccc2)nc1-c1ccccc1	2	11	i	6%	1.1
